The supplement of paper PMC6555819

Key:
Test in all cases: PBM binding z-score (relative to random genomic background probes); higher = stronger binding; sequences stand for … in GC…GCGATTGACAGCGTAGAATGAAGG
[1] = tested on: FXR:RXRa (NR concentration 270 nM, RXRa partner concentration 90 nM)
Procedure, shortened: (§1)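 Custom Agilent 4×180K protein-binding microarrays carried double-stranded probes. Their 34-nt variable regions held direct-repeat seeds, single-nucleotide variants, half-site ablations and random human genomic background sequences. Arrays were incubated 1 h with ligand-free nuclear receptor dimers in PBS pH 7.4, 2% milk, 0.02% Triton X-100, 1 mM DTT, 0.2 mg/mL BSA and 0.4 mg/ml salmon testes DNA. Antibodies against each partner (one per run) detected binding, and scanned fluorescence was regression-normalized. Binding z-scores use random background probes as reference.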

[2] = tested on: LXRa:RXRa (NR concentration 270 nM, RXRa partner concentration 90 nM)
Procedure, shortened: as §1

[3] = tested on: LXRa homodimer (NR concentration 270 nM)
Procedure, shortened: as §1

[4] = tested on: LXRb:RXRa (NR concentration 270 nM, RXRa partner concentration 90 nM)
Procedure, shortened: as §1

[5] = tested on: LXRb homodimer (NR concentration 270 nM)
Procedure, shortened: as §1

[6] = tested on: PPARa:RXRa (NR concentration 270 nM, RXRa partner concentration 90 nM)
Procedure, shortened: as §1

[7] = tested on: PPARg:RXRa (NR concentration 180 nM, RXRa partner concentration 90 nM)
Procedure, shortened: as §1

[8] = tested on: PPARg:RXRa 270nM:90nM, anti-RXR (NR concentration 270 nM, RXRa partner concentration 90 nM)
Procedure, shortened: as §1

[9] = tested on: PPARg:RXRa 30nM:10nM, anti-RXR (NR concentration 30 nM, RXRa partner concentration 10 nM)
Procedure, shortened: as §1

[10] = tested on: PPARg:RXRa 90nM:30nM, anti-RXR (NR concentration 90 nM, RXRa partner concentration 30 nM)
Procedure, shortened: as §1

[11] = tested on: PPARg:RXRa DBDmut IVT, anti-RXR (DBD mutation: RXRa K156A/R161A, NR concentration 270 nM, RXRa partner concentration 90 nM)
Procedure, shortened: as §1

[12] = tested on: PPARg:RXRa IVT, anti-PPARg (NR concentration 270 nM, RXRa partner concentration 90 nM)
Procedure, shortened: as §1

[13] = tested on: PPARg DBDmut:RXRa IVT, anti-PPARg (DBD mutation: PPARg1 K132A/R137A, NR concentration 270 nM, RXRa partner concentration 90 nM)
Procedure, shortened: as §1

[14] = tested on: PPARg DBDmut IVT, anti-PPARg (DBD mutation: PPARg1 K132A/R137A, NR concentration 270 nM)
Procedure, shortened: as §1

[15] = tested on: PPARg homodimer (NR concentration 180 nM)
Procedure, shortened: as §1

[16] = tested on: PXR:RXRa (NR concentration 270 nM, RXRa partner concentration 90 nM)
Procedure, shortened: as §1

[17] = tested on: PXR homodimer (NR concentration 270 nM)
Procedure, shortened: as §1

[18] = tested on: RARa:RXR (NR concentration 270 nM, RXRa partner concentration 90 nM)
Procedure, shortened: as §1

[19] = tested on: RARa homodimer (NR concentration 270 nM)
Procedure, shortened: as §1

[20] = tested on: RARb:RXRa (NR concentration 270 nM, RXRa partner concentration 90 nM)
Procedure, shortened: as §1

Sequence	PBM binding z-score [1]	PBM binding z-score [2]	PBM binding z-score [3]	PBM binding z-score [4]	PBM binding z-score [5]	PBM binding z-score [6]	PBM binding z-score [7]	PBM binding z-score [8]	PBM binding z-score [9]	PBM binding z-score [10]	PBM binding z-score [11]	PBM binding z-score [12]	PBM binding z-score [13]	PBM binding z-score [14]	PBM binding z-score [15]	PBM binding z-score [16]	PBM binding z-score [17]	PBM binding z-score [18]	PBM binding z-score [19]	PBM binding z-score [20]
CATAAAGGGTCAGCTAGGCCAGAGTAGGGACGGC	5.38	3.9	0.537	2.74	0.607	4.71	4.17	3.83	1.06	2.82	1.58	2.9	0.703	0.0542	2.26	2.18	-0.269	3.32	0.796	4.9
CCTCAAAGTTCAAGGTAACGTAACAGAAAGCAGC	5.83	5.87	3.49	3.83	1.95	4.85	2.87	3.67	0.99	2.22	0.797	0.928	0.66	0.159	3.58	4.18	2.53	3.49	2.16	5.26
AGAATGAGGTTATACGTAAATCAGGGAAGAAAGT	2.3	1.9	0.21	1.77	0.0752	3.24	2.5	2.79	0.991	2.07	3.33	2.28	0.904	1.57	0.789	1.18	0.834	1.77	0.337	1.59
TCTTGTAGATCTGCAGGTTAAGAAAGCTGGCCAA	0.0261	0.396	-0.113	0.457	-0.445	0.515	-0.788	1.01	2.56	1.89	1.64	-0.0995	-0.0196	-0.962	-0.597	0.206	-0.0786	0.383	-0.894	0.204
CCTACTGGGCCATTCAGAGTTCATTGATCATATG	0.991	2.71	6.11	1.86	-0.389	2.28	1.04	1.61	0.0346	0.782	4.56	3.73	-0.222	0.266	0.849	4.72	8.94	1.75	-0.457	1.82
ATATGTAGGTTAGCTGGGGGCATTCAGACTAGGC	0.978	3.73	0.963	4.51	9.63	4.09	4.83	4.61	2.3	3.72	6.79	6.14	4.18	5.68	1.96	4.39	1.88	2.5	1.27	2.25
ACTATTATTTGAGACGAGGGCAACCGATAGGTTG	0.64	0.912	1.29	0.748	1.1	0.639	0.833	0.648	0.477	0.429	0.883	0.779	1.61	1.74	1.86	0.944	1.91	1.04	3.89	1.35
TTACCAAGGTGAAAGGTCGTTTATGCACGCCTTG	3.55	3.3	0.773	3.33	0.0475	5.2	8.69	7.73	6.93	8.46	2.69	4.38	1.05	0.279	1.68	3.9	0.719	5.53	0.296	2.75
GCAGACAGGTGAATCGCAGGTAACTCAGGGTGGC	-0.281	-0.0182	-0.726	-0.203	-1.12	0.748	0.386	-0.0895	-0.47	-0.296	0.726	0.657	-0.695	-0.904	-0.727	-0.313	-0.959	0.0382	-0.689	0.443
TCTATTAGTTGATTAGGGTAACCGAAACAGCGGA	0.555	0.884	0.302	1.09	0.799	1.01	0.052	1.86	3.73	2.87	2.12	1.19	1.29	1.26	0.518	0.646	0.346	0.855	1.41	0.609
TTACCAATGTGAAGGTCGTTGATCCCTCTGTAGA	1.87	2.22	0.434	1.74	0.0606	1.3	-0.039	1.1	1.12	0.829	0.314	0.221	-0.143	0.211	0.84	1.37	0.539	1.45	0.451	0.862
CCGAGTATGTTATGGGGCATTCAGGCAACGGTGA	0.355	-0.00818	-0.0828	0.322	-0.243	0.665	0.711	1.75	0.316	1.35	0.63	0.892	-0.0498	-0.0954	0.937	0.0662	0.093	0.394	0.535	0.242
CAAACTAGGTCAAGAGGTCAAAGACCGCTTCCCG	7	6.25	5.13	5.46	1.47	6.65	10.1	8.53	7.38	8.62	8.33	8.34	1.4	0.266	5.54	5.94	1.78	7.58	1.89	5.61
GATACAGGGTCAGCTAGAGGCCGGAGTATGGAAA	4.48	2.56	-0.44	2.17	-0.594	4.57	3.61	3.41	0.716	2.13	1.03	2.37	-0.293	0.124	1.78	2.59	-0.0586	3.41	0.211	4.12
CGCCCAAGGTCAAAGGTCAGTGAAGAGATGACGG	8.13	6.57	3.09	6.44	1.72	7.07	10.1	8.16	7.42	8.6	3.58	5.36	0.645	0.0371	3.28	7.03	1.41	8.49	1.99	6.04
